Some test systems named below: HCT-15 colon; HT29 colon; SNB-75 CNS; SNB-19 CNS; U251 CNS; PC-3 prostate; SK-MEL-5 melanoma; UACC-62 melanoma; LOX IMVI melanoma; SK-MEL-28 melanoma.
Holding throughout (experiment): NCI-60 one-dose screen, 48 h (100 = growth as untreated, 0 = no growth, -100 = all killed)
What all share (settings): 10 µM unless noted

The structures appear in SMILES notation. Compounds without any hit were thinned out: in the full panel of roughly 83,000, 20% have a hit.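 96-well plates, one dose, 48 hours. Percent growth reported; active if below 10.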 Values without a mark were called inactive. Calls of active or inactive are those of the source.

Experimental findings from PubChem BioAssay (NCI) are described below.

As to `O=C(Nc1cccc(Oc2nnc(Cl)c3ccccc23)c1)Nc1ccc(Cl)c(C(F)(F)F)c1`, the growth was -64% (active) in the assay with HCT-15 colon; -75.9% (active) in the assay on HT29 colon; -59.3% (active) in the assay with SNB-75 CNS; -5.9% (active) in the assay on SNB-19 CNS; -75.4% (active) in the assay on U251 CNS; -38.1% (active) in the assay on PC-3 prostate. Further, the growth with SK-MEL-5 melanoma was -98.8% (active); in the assay on UACC-62 melanoma, -82.5% (active); in the assay with LOX IMVI melanoma, -93.2% (active); with SK-MEL-28 melanoma, -62.5% (active).
As for `COc1cccc(-c2nc3sccn3c2-c2ccnc(NCCNS(=O)(=O)c3cccc(Cl)c3)c2)c1`, the growth in the assay with HCT-15 colon is 37.8%; in the assay with HT29 colon it was 45.7%; in the assay on SNB-75 CNS it was 36.6%; with SNB-19 CNS, 65%; with U251 CNS, 58.8%; with PC-3 prostate, 20.2%. Also, the growth with SK-MEL-5 melanoma was 20.2%; in the assay with UACC-62 melanoma it was 12.1%; with LOX IMVI melanoma, 46.7%; with SK-MEL-28 melanoma it was 68.4%.
Take `Cn1ccc2c(c1=O)C(=O)c1nccc3c1c-2nc1ccccc13`: the growth with HCT-15 colon is -61.4% (active); in the assay with HT29 colon, -76.7% (active); in the assay on SNB-75 CNS, 60.2%; with SNB-19 CNS, -74.4% (active); in the assay on U251 CNS it was -92.9% (active); in the assay with PC-3 prostate, -44.8% (active). The growth with SK-MEL-5 melanoma was 95%; in the assay on UACC-62 melanoma it was 91.7%; in the assay with LOX IMVI melanoma, -98.4% (active); in the assay on SK-MEL-28 melanoma, 106%.
Regarding `COCN1CCC2N(COC)CCC3N(COC)CCC1N23` (stereo not given), the growth is 104% with HCT-15 colon; 105% in the assay on HT29 colon; 90.8% in the assay with SNB-75 CNS; 93.6% in the assay on SNB-19 CNS; 102% in the assay with U251 CNS; 102% in the assay on PC-3 prostate. Further, the growth was 109% in the assay on SK-MEL-5 melanoma, 94.3% in the assay on UACC-62 melanoma, 101% in the assay on LOX IMVI melanoma and 106% in the assay with SK-MEL-28 melanoma.
For the compound `CCN(CC)CCN1C(=O)c2c(c(C)c3c(oc4cc(O)ccc43)c2C)C1=O`, the growth was -58.9% (active) in the assay on HCT-15 colon; -37.2% (active) in the assay on HT29 colon; 90.3% with SNB-75 CNS; 9.88% (active) in the assay with SNB-19 CNS; -87.9% (active) with U251 CNS; -75.1% (active) in the assay on PC-3 prostate. Further, the growth in the assay with SK-MEL-5 melanoma was 79%; with UACC-62 melanoma, 86.2%; in the assay with LOX IMVI melanoma, 94%; in the assay on SK-MEL-28 melanoma it was 63.1%.
On to `O=C(/C=C/c1ccc(Cl)nc1)c1ccc(Cl)cc1Cl`, for which the growth in the assay with HCT-15 colon was 69.2%; in the assay with HT29 colon, 75.8%; in the assay with SNB-75 CNS it was 108%; in the assay with SNB-19 CNS, 88.3%; with U251 CNS it was 64%; in the assay with PC-3 prostate, 101%. In addition, the growth in the assay with SK-MEL-5 melanoma is 99.5%; in the assay with UACC-62 melanoma it was 97.2%; in the assay on LOX IMVI melanoma, 6.52% (active); in the assay with SK-MEL-28 melanoma, 101%.
For `COC(=O)[C@]12CC[C@@H](C)[C@H](C)[C@@H]1C1=CC[C@@H]3[C@@]4(C)C(C=O)=C[C@@](C)(COC(C)=O)[C@@H]4C(=O)C[C@@]3(C)[C@]1(C)CC2`, the growth is 21.5% in the assay with HCT-15 colon; 23.8% in the assay on HT29 colon; 33.5% in the assay with SNB-75 CNS; 37.4% with SNB-19 CNS; 27.1% in the assay on U251 CNS; 13.3% in the assay with PC-3 prostate. The growth with SK-MEL-5 melanoma is 51.9%; in the assay on UACC-62 melanoma it was 42.1%; with LOX IMVI melanoma, 33.5%; with SK-MEL-28 melanoma it was 65.5%.
In the case of `C#Cc1cccc(NC(=O)c2ccc(NC(=O)CCl)cc2)c1`, the growth in the assay with HCT-15 colon is -57% [8.25 µM] (active); in the assay on HT29 colon, 34.5% [8.25 µM]; in the assay with SNB-75 CNS, 32.2% [8.25 µM]; in the assay on SNB-19 CNS, 8.27% [8.25 µM] (active); with U251 CNS, -90.1% [8.25 µM] (active); with PC-3 prostate it was -46.6% [8.25 µM] (active). Besides, the growth in the assay on SK-MEL-5 melanoma was -56.7% [8.25 µM] (active); in the assay on UACC-62 melanoma, 7.2% [8.25 µM] (active); with LOX IMVI melanoma, -77.5% [8.25 µM] (active); in the assay on SK-MEL-28 melanoma, 54% [8.25 µM].
As for `C[C@H]1[C@H]2[C@H]3CC[C@@H]4[C@@]5(C)C/C(=C/c6cccnc6)C(=O)C(C)(C)[C@@H]5CC[C@@]4(C)[C@]3(C)CC[C@]23CO[C@]1(C)[C@@H](C(=O)/C=C\c1cccnc1)C3`, the growth is -15.3% (active) with HCT-15 colon; 26.4% in the assay on HT29 colon; 32.7% with SNB-75 CNS; 2.48% (active) in the assay with SNB-19 CNS; -68% (active) in the assay with U251 CNS; -3.56% (active) in the assay with PC-3 prostate. Moreover, the growth in the assay on SK-MEL-5 melanoma was -82.2% (active); in the assay on UACC-62 melanoma it was -25.6% (active); in the assay on LOX IMVI melanoma it was -85.2% (active); in the assay on SK-MEL-28 melanoma, -17.8% (active).
In the case of `Cc1ccc(-c2c(-c3ccccc3)c(=O)oc3ccc(C)cc23)cc1`, the growth in the assay with HCT-15 colon was 52.1%; with HT29 colon, 101%; in the assay with SNB-75 CNS, 86.3%; with SNB-19 CNS, 94.8%; in the assay on U251 CNS, 83.1%; with PC-3 prostate it was 56.4%. Further, the growth in the assay on SK-MEL-5 melanoma was 90.9%; in the assay with UACC-62 melanoma, 76.1%; in the assay on LOX IMVI melanoma it was 96.2%; in the assay on SK-MEL-28 melanoma, 110%.
For the compound `O=c1c2c3c(sc2n2c(-c4cc(-c5ccccc5)nn4-c4ccccc4)nnc2n1Cc1ccccc1)CCCC3`, the growth with HCT-15 colon is 91.3%; in the assay on HT29 colon, 88.6%; in the assay on SNB-75 CNS it was 92.3%; with SNB-19 CNS, 89.6%; with U251 CNS, 70.3%; in the assay on PC-3 prostate, 69.1%. Also, the growth with SK-MEL-5 melanoma was 129%; with UACC-62 melanoma, 103%; with LOX IMVI melanoma, 92.9%; with SK-MEL-28 melanoma, 111%.
